Assay results taken from PubChem BioAssay.

Experiments:
[1] = tested on: Human papillomavirus type 1a protein E7 (residues 44-93); experiment: small molecules binding HPV E7 44-93 – biochemical, small-molecule microarray, residues 44-93, 635 nm fluorescence, primary screen (AID 1108); settings: fluorescence 635 nm, higher = more signal;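 also: E7 fragment applied at 1 µg/mL in TBST for 1 h at 4 C; score combines spot fluorescence with its signal to noise ratio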
[2] = hepatitis C replication reporter changes, two-sided – Huh7 cells, luciferase reporter, HCV replication inhibitor project, primary screen (AID 1109); settings: Huh7 HCV replicon luciferase reporter, 48 h; higher = more signal;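 also: huh7 hepatoma cells harbouring a luciferase neomycin HCV replicon reporter; luciferase luminescence as measure of HCV replicon replication; test concentration not given here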
[3] = target: Left-right determination factor 2 (Homo sapiens) (UniProt O00292); experiment: small molecules binding LEFTY2 protein – biochemical, small-molecule microarray, 635 nm fluorescence scan, primary screen (AID 1110); settings: higher = more signal
Chain of Left-right determination factor 2 (Homo sapiens) (O00292 whole entry, looked up): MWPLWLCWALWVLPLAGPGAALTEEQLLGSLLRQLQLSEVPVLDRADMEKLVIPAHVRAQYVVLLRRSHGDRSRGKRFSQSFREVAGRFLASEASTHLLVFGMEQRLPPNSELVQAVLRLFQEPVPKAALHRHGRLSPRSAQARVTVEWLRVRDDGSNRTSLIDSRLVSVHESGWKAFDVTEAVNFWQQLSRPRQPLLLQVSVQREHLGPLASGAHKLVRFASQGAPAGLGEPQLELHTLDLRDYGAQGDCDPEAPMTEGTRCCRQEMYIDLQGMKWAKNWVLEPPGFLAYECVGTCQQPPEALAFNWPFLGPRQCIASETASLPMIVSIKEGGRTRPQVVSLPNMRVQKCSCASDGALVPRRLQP

[4] = target: Calmodulin-1 (Homo sapiens) (UniProt P0DP23); experiment: small molecules binding calmodulin-1 with EGTA – biochemical, small-molecule microarray, Cy5-labelled CALM1, profiling panel (AID 1111); settings: Cy5-CALM1 binding fluorescence, higher = more signal;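 also: labelled calmodulin applied in Tris saline Tween buffer holding calcium plus EGTA and DTT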
[5] = target: Calmodulin-1 (Homo sapiens) (UniProt P0DP23); experiment: small molecules binding Ca-loaded calmodulin-1 – biochemical, small-molecule microarray, Cy5-labelled CALM1, plus calcium, artefact control for SMM control-protein annotation, profiling panel (AID 1112); settings: Cy5-CALM1 binding fluorescence, higher = more signal;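 also: score merges spot fluorescence with signal to noise from triplicate slides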
[6] = probe aWnt5a binding to arrayed compounds – biochemical, biotinylated probe, 635/667 nm fluorescence, primary screen (AID 1113); settings: small-molecule microarray, higher = more signal;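 also: score merges 667 nm fluorescence intensity with signal-to-noise per printed feature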
[7] = probe aShh binding to arrayed compounds – biochemical, biotinylated probe, 635/667 nm fluorescence, primary screen (AID 1114); settings: small-molecule microarray, higher = more signal;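 also: probe is biotin-labelled aShh protein from a stem cell growth factor screen; measures binding of labelled protein to compounds printed on the slide; score merges feature fluorescence at 667 nm with signal-to-noise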
[8] = probe aNog binding to arrayed compounds – biochemical, biotinylated probe, 635/667 nm fluorescence, primary screen (AID 1115); settings: small-molecule microarray, higher = more signal;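 also: probe is biotinylated aNog protein used at 0.15 µg/mL for 1 h at 4 C; z-score combines 667 nm fluorescence of each spot with its signal to noise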
[9] = target: Torsin-1A-interacting protein 1 (Homo sapiens) (UniProt Q5JTV8); experiment: compound microarray binding of lysate hLAP1 – cell lysate, small-molecule microarray, COS7 lysate, 635/667 nm fluorescence, primary screen (AID 1116); settings: 635 nm fluorescence, higher = more signal
Chain of Torsin-1A-interacting protein 1 (Homo sapiens) (Q5JTV8 whole entry, looked up): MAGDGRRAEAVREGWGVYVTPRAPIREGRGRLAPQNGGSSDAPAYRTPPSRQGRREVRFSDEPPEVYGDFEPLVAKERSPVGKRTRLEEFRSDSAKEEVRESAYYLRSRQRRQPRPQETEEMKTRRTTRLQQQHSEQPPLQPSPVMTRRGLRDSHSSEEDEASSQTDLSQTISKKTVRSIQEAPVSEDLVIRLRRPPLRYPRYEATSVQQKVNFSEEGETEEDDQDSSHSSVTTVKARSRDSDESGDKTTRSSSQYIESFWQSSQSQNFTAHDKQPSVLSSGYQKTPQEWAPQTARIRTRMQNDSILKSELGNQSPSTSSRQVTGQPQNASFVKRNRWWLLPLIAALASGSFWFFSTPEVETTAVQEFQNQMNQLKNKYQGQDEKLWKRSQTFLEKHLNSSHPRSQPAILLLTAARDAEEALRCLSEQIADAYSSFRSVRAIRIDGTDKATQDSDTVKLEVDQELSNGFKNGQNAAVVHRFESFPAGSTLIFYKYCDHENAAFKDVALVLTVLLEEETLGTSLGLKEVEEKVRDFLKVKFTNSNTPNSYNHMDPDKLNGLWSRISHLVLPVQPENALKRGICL

[10] = target: Alpha-bungarotoxin (Bungarus multicinctus) (UniProt P60615); experiment: compounds binding labelled alpha-BTX control protein – biochemical, small-molecule microarray, Alexa647 label, 635/667 nm fluorescence, artefact control for SMM control protein annotation, profiling panel (AID 1117); settings: alpha-BTX-A647 binding fluorescence, higher = more signal
Chain of Alpha-bungarotoxin (Bungarus multicinctus) (P60615 whole entry, looked up): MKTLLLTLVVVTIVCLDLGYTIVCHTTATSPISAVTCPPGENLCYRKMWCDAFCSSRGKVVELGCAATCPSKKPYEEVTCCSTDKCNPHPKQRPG

Compound	composite z-score [1]	z-score [2]	composite z-score [3]	composite z-score [4]	composite z-score [5]	composite z-score [6]	composite z-score [7]	composite z-score [8]	composite z-score [9]	composite z-score [10]
COc1ccc([Si](C)(C)[C@@H]2[C@@H](CC(=O)N3CCC[C@H]3CO)O[C@]3(C(=O)N(Cc4ccc(N5C(=O)c6cccc7cccc5c67)cc4)c4ccccc43)[C@H]2C)cc1	1.45	-2.25	0.515	0.692	-0.292	-0.0437	0.14	-0.37	1.44	1.82
O=C1C2C=CC(C(O)c3cc(C(F)(F)F)cc(C(F)(F)F)c3)N(Nc3ccc([N+](=O)[O-])cc3)C2C(=O)N1c1ccccc1 (stereo not given)	1.42	-3.71	0.511	1.65	0.311	0.055	-0.224	0.605	0.185	1.59
COCCOC(=O)N1C(=O)[C@@]2(c3ccccc31)[C@H](C(=O)N1CCN(c3ncccn3)CC1)[C@H]1C(=O)O[C@H](c3ccccc3)[C@H](c3ccccc3)N1[C@@H]2c1ccc(OCCO)cc1	1.41	-1.42	0.708	0.89	0.316	-0.0944	0.0639	0.612	1.03	1.11
CCCc1cccc(=O)o1	0.364	-0.672	0.427	0.0369	-0.116	0.0037	0.0723	0.0638	0.898	0.696
C=C(CCCC)/C(=C/C[C@@H](OC(C)=O)c1ccc(CO)o1)c1cc(C(=O)OC)ccc1OC	1.45	-1.79	0.26	0.723	0.0443	-0.0758	-0.232	0.141	0.886	1.28
C=CCN1C(=O)[C@@]2(O[C@@H](CCn3cc([C@H](O)c4ccccc4)nn3)[C@H]([Si](C)(C)c3ccc(OC)cc3)[C@H]2C)c2ccccc21	0.733	-3.04	0.245	0.134	-0.506	0.0973	-0.0769	0.0308	0.676	1.21
O=C(O)[C@H]1C[C@H]2C(=O)N3CCC[C@H]3C(=O)N2[C@H]1c1cccc(OCCO)c1	1.1	1.55	0.266	0.0384	0.286	-0.0944	-0.167	0.0951	0.83	1.67
CC=CC(O)C1C=CC2C(=O)N(c3ccccc3)C(=O)C2N1Nc1ccccc1 (stereo not given)	1.19	0.527	0.215	0.667	0.362	0.136	0.304	1.16	1.1	1.89
O=C1c2ccccc2[C@@]2(Cc3ccccc3N(C3CC3)C2=O)[C@H](c2ccc(CO)cc2)N1C1CCCCC1	0.0731	0.056	-0.825	0.0762	0.347	-0.096	0.107	-0.0165	-0.502	0.233
O=C(O)[C@]1(Cc2ccccc2)N=C(c2ccc(OCCCO)cc2)O[C@@H]1c1ccccc1	-0.218	0.398	-0.539	-0.201	0.206	-0.128	0.0893	0.306	-0.499	-0.905
COc1cc2c(cc1O)C(C)N(Cc1cc3c(cc1Br)OCO3)CC2 (stereo not given)	-1.15	-0.0195	-0.407	0.0966	0.201	-0.0944	-0.338	-0.252	0.208	-0.0712
COc1ccc([Si](C)(C)[C@@H]2[C@@H](CCn3cc([C@H](O)c4ccccc4)nn3)O[C@]3(C(=O)N(Cc4ccc(N5CCOC5=O)cc4)c4ccccc43)[C@H]2C)cc1	1.11	-2.29	0.846	0.142	-0.488	-0.0179	0.0224	-0.0675	1.74	1.06
COCCOC(=O)N1C(=O)[C@@]2(c3cc(C#CC4=CCCCC4)ccc31)[C@H](c1ccccc1OCCO)N1[C@H](c3ccccc3)[C@H](c3ccccc3)OC(=O)[C@H]1[C@@H]2C(=O)N1CCc2cc(OC)c(OC)cc2C1	1.33	-1.81	0.336	-0.141	-0.383	-0.121	-0.176	-0.008	0.336	0.761
COCCOC(=O)N1C(=O)[C@@]2(c3cc(C#Cc4ccc(OC)cc4)ccc31)[C@H](C(=O)N1CCCCCCC1)[C@H]1C(=O)O[C@H](c3ccccc3)[C@H](c3ccccc3)N1[C@@H]2c1ccc(O)cc1	1.36	-0.949	0.505	0.172	0.184	-0.0239	0.603	1.18	0.604	0.723
[N-]=[N+]=NCc1ccccc1C[C@]1(C(=O)NCC(O)CO)N=C(c2ccc(OCCCO)cc2)O[C@H]1c1ccccc1CN=[N+]=[N-] (stereo not given in full)	1.47	-2.88	-0.353	1.42	0.786	0.115	0.541	0.721	2.41	1.21
COc1ccc(NN2C(C(O)c3ccccn3)C=CC3C(=O)N(C4CCCCC4)C(=O)C32)cc1 (stereo not given)	1.41	-0.602	-0.188	1.58	0.37	0.0391	0.0875	1.17	0.766	0.887
COc1cc2c(cc1OC)CN(C(=O)[C@H]1[C@@H]3C(=O)O[C@@H](c4ccccc4)[C@@H](c4ccccc4)N3[C@@H](c3ccc(OCCO)cc3)[C@]13C(=O)Nc1ccc(C#CCCO)cc13)CC2	1.43	-0.563	0.509	1.23	0.642	0.0668	-0.0146	0.033	1.02	1.72
CO[C@H]1O[C@H](CO)[C@@H](OC(=O)Nc2ccccc2-c2ccccc2)[C@H](OC(=O)Nc2ccc3c(c2)OCO3)[C@@H]1OC(=O)Nc1ccc2c(c1)OCO2	1.49	-0.841	0.0086	1.24	-0.499	0.0244	0.232	1.21	0.541	1.01
